Source: PubChem BioAssay
Compounds with a hit are over-represented: about 2.5% of the library has one in this group of screens.
MEKK2 WT-MEK5 = modulators of MEK5 binding to wildtype MEKK2, primary screen, biochemical, multiplex bead flow cytometry, Alexa488-MEK5; Mitogen-activated protein kinase kinase kinase 2 (Homo sapiens), Q9Y2U5; Alexa488-MEK5 binding to MEKK2 WT; actives lie on both sides; binding response (% of control), % at 10 µM; 1.1% of 290,000 active; AID 1531, 2009; in the data active = binding response below about 67% or above about 130%
GRK2 inh = compounds blocking aptamer binding on GRK2 – biochemical, human GRK2, bead flow cytometry, HTS, primary screen; AID 488847, 2010; 0.59% of 330,000 active; FAM-aptamer displacement from GRK2; inhibition of aptamer binding, % at 10 µM;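 active = inhibition of aptamer binding above 40%, roughly 3 SD of noise, on plates passing a quality check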;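 also: median bead fluorescence of bound FAM aptamer so fluorescent compounds give negative values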
MEKK2mut PB1 HTS = MEK5 binding signal on mutant MEKK2 PB1, primary screen, biochemical, multiplex bead flow cytometry, Alexa488-MEK5; Alexa488-MEK5 binding to MEKK2 mutant; percent response, % at 10 µM; 0.35% of 290,000 active; AID 1530, 2009; in the data active = percent response above about 24%, passing the limit was not always enough
MEKK3 PB1 HTS = modulators of MEKK3-MEK5 PB1 binding, primary screen, biochemical, wildtype MEKK3, multiplex bead flow cytometry, Alexa488-MEK5; bead-based flow cytometry, Alexa488-MEK5 binding to MEKK3; actives lie on both sides; 0 = blocked by unlabeled MEK5, 100 = vehicle; binding response (% of control), % at 10 µM; 1.4% of 290,000 active;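 active = binding response more than 3 SD above or below the average of its plate-row segment, actives on both sides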;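 also: Alexa488 bead fluorescence after subtracting the streptavidin-only scavenger bead signal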
Target sequence (Q99759 whole entry, looked up): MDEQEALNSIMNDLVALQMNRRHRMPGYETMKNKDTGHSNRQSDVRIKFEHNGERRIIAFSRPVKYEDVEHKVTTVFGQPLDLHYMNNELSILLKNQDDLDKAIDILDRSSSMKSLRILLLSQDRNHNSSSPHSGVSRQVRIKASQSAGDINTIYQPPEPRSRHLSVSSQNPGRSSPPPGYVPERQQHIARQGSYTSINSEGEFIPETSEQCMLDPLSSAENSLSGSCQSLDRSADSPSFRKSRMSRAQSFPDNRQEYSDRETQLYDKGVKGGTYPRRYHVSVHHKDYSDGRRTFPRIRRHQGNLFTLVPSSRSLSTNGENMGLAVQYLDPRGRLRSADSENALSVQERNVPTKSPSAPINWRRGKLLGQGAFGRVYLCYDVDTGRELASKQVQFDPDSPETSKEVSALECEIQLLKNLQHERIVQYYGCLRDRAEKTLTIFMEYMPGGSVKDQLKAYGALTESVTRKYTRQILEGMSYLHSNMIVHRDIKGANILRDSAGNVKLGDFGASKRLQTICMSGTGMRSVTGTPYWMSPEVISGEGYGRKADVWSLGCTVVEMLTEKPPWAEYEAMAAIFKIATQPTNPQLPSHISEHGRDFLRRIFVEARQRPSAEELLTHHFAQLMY
MEKK2wt confirm = modulators of MEK5 binding to wildtype MEKK2, confirmation, biochemical, single concentration, multiplex bead flow cytometry | Alexa488-MEK5 binding to MEKK2 WT; actives lie on both sides | AID 1892, 2009 | 2.4% of 5,900 active | binding response (% of control), % at 10 µM | shares compounds with MEKK3 PB1 HTS; in the data active = binding response below about 16% or above about 210%; inactive = in between
MEKK2mut-MEK5 = mutant MEKK2 PB1-MEK5 binding signal retest – biochemical, single concentration, multiplex bead flow cytometry, confirmation; shares compounds with MEKK3 PB1 HTS; Alexa488-MEK5 binding to MEKK2 mutant; percent response, % at 10 µM; 2% of 5,900 active; AID 1893, 2009; in the data active = percent response mostly above about 71%, no sharp cut-off; inactive = mostly below about 38%;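 also: higher means compound restores mutant binding toward wildtype level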
MEKK3-MEK5 inh = MEKK3 wild-type PB1 binding to MEK5, inhibitors, confirmation, biochemical, bead multiplex flow cytometry, single concentration, wildtype | shares compounds with MEKK3 PB1 HTS | AID 1894, 2009 | Alexa488-MEK5 binding to MEKK3; hits give low values | binding response (% of control), % at 10 µM | 1.8% of 5,900 active;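 active = binding response below 72% of control, or above a set upper limit, though filed actives all read lower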;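 also: 100% = DMSO only wells and 0% = binding blocked by excess unlabeled MEK5; lower values mean stronger disruption of MEK5 binding to MEKK3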
An asterisk follows results filed as active; . = no result shown; [ ] = dose if it differs, or a comment.

SMILES	MEKK2 WT-MEK5	GRK2 inh	MEKK2mut PB1 HTS	MEKK3 PB1 HTS	MEKK2wt confirm	MEKK2mut-MEK5	MEKK3-MEK5 inh
CCN(CC)S(=O)(=O)c1ccc(N2CCOCC2)c(NC(=O)Cc2ccc(Cl)cc2)c1	105	0	9	99	.	.	.
O=C(CCSCc1ccc(Cl)cc1)NCCc1ccccc1	102	2	0	142*	96	-6	101
CSc1cccc(CN2CCC(CCC(=O)NC3CC3)CC2)c1	99	1	-1	96	.	.	.
CC/C(=C\C(=O)c1ccncc1)Nc1ccc(O)cc1	113	9	25*	107	96	-10	98
CC1=C(C(N)=O)C(c2ccccc2F)n2nc(CCCO)nc2N1 (stereo not given)	104	0	4	103	.	.	.
CCc1nnc(N/N=C/c2cc(Br)c(O)cc2O)n1N	91	0	1	92	.	.	.
CCN(CC)c1ccc(C(=O)NNC(=O)CCl)cc1	46*[inhibitor]	2	-18	42*[inhibitor]	105	5	106
Cc1csc2ncc(C(=O)NCCc3ccccc3)c(=O)n12	105	0	-2	100	.	.	.
Cc1nc2c3ccccc3nc(SCC(=O)c3ccc(Cl)cc3)n2n1	100	3	-1	129*	103	1	107
Cc1ccc(O)c(-c2cc(C(=O)Nc3ccc(S(=O)(=O)N4CC(C)OC(C)C4)cc3)[nH]n2)c1 (stereo not given)	107	0	3	123*	104	-4	99
COc1ccc(C(CCNC(C)c2ccccc2)c2ccc(F)cc2)cc1 (stereo not given)	156*	5	46	107	124	6	103
Cc1cc(C)cc(NC(=O)c2ccc(NC(=O)c3ccco3)cc2)c1	97	0	3	99	.	.	.
O=[N+]([O-])c1ccc(CSc2nnc(SCc3ccccc3)s2)cc1	91	0	-2	60*[inhibitor]	100	0	108
CCOC(=O)N1CCC(NC(=O)CSCc2nc(-c3ccccc3Cl)oc2C)CC1	95	3	0	97	.	.	.
O=Cc1c(N2CCC3(CC2)OCCO3)nc2ccccn2c1=O	93	0	-7	94	.	.	.
CCN(CC)CCOC(=O)C1(c2ccc(OC)c(OC)c2)CCCC1	102	0	10	95	.	.	.
Cc1cc(C)c2nc(C)cc(N/N=C/c3ccc(O)cc3)c2c1	237*	3	119*	115	244*	102*	111
Cc1nn(Cc2ccc(Cl)cc2)c(C)c1NC(=O)CSc1n[nH]c(C)c1[N+](=O)[O-]	112	4	0	142*	108	1	104
COc1ccccc1C1c2ccc3ccccc3c2Oc2ncn(CCN(C)C)c(=N)c21 (stereo not given)	153*	0	32*	115	150	29	107
Cc1nn2c(NC(C)C)c3c(nc2c1-c1ccccc1)CCC3	98	2	0	98	.	.	.
CC[N+]1(CC)CC2CCC(C)(C1)C2(C)C (stereo not given)	101	0	0	99	.	.	.
O=C(CSc1ccc(F)cc1)NC1CCCCC1	1.0*[inhibitor]	0	-84	2.0*[inhibitor]	106	5	107
O=C(NCc1ccccc1C(F)(F)F)C1CC(c2ccc(C(F)(F)F)cc2)=NO1 (stereo not given)	103	2	-2	81*[inhibitor]	101	1	99
